Common to all, as to experiment: yeast three-hybrid, YBZ-1, SC-Leu-His + 0.5 mM 3-AT, 4 days
Details in all cases: tags: N-Gal4 AD-HA kept; label: inside an RPR1-promoter hybrid RNA with tandem MS2 sites; ssRNA

One test deals with PUM1 PUF domain R3-ARS (Homo sapiens, UniProt Q14671 828-1176, C935A;Q939S). The method in brief: (§1)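 Pumilio-1 PUF domain libraries, randomized (NNK) at the three base-contacting residues of each repeat, were co-expressed with matching RNA elements from a centromeric plasmid in strain YBZ-1 (LexA–MS2 coat fusion, HIS3 reporter). Transformants were plated on SC-Leu (input) and SC-Leu-His + 0.5 mM 3-AT (selection) for four days, and repeat regions were PCR-amplified and Illumina-sequenced. The interaction score is the log2 change in variant frequency from input to selection, with pseudocount 1 where absent.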

The next test has as its target PUM1 PUF domain R4-PHS (Homo sapiens, UniProt Q14671 828-1176, N971P;Q975S). The method in brief: as §1
A further test deals with PUM1 PUF domain R4-API (Homo sapiens, UniProt Q14671 828-1176, N971A;H972P;Q975I). Put shortly:
as §1

The next test addresses PUM1 PUF domain R4-DRG (Homo sapiens, UniProt Q14671 828-1176, N971D;H972R;Q975G). Put shortly:
as §1

The target in another test is PUM1 PUF domain R5-GTQ (Homo sapiens, UniProt Q14671 828-1176, C1007G;R1008T). The method in brief: as §1
For another test, the target named is PUM1 PUF domain R7-KRC (Homo sapiens, UniProt Q14671 828-1176, S1079K;N1080R;E1083C). Put shortly:
as §1

The target in the next test is PUM1 PUF domain R7-RSV (Homo sapiens, UniProt Q14671 828-1176, S1079R;N1080S;E1083V). Put shortly: as §1
A further test has as its target PUM1 PUF domain R1-RGV (Homo sapiens, UniProt Q14671 828-1176, S863R;R864G;Q867V). Put shortly: as §1
For a further test, the target named is PUM1 PUF domain R2-RRH (Homo sapiens, UniProt Q14671 828-1176, N899R;Y900R;Q903H). The method in brief: as §1
A further test addresses PUM1 PUF domain R7-LNG (Homo sapiens, UniProt Q14671 828-1176, S1079L;E1083G). The method in brief: as §1

For the sequence “GGCUAGAACUAGUGGAUCCCCCGGCGCCCGGCGGCUCGAGCCCGGGUAAGUGUAAUUAGUCUGCAUGCCGCCGGGCGCCAUGCCUGCAGGUCGACUCUAGAAAACAUG”, in the test with PUM1 PUF domain R3-ARS, the binding signal is 1.78 log2 enrichment (interaction score).

Regarding “GGCUAGAACUAGUGGAUCCCCCGGCGCCCGGCGGCUCGAGCCCGGGUAAGUGUAAAUAGUCUGCAUGCCGCCGGGCGCCAUGCCUGCAGGUCGACUCUAGAAAACAUG”, the binding signal with PUM1 PUF domain R4-PHS was 5.43 log2 enrichment (interaction score); with PUM1 PUF domain R4-API, 3.05 log2 enrichment (interaction score); in the test with PUM1 PUF domain R3-ARS, 4.04 log2 enrichment (interaction score); with PUM1 PUF domain R4-DRG, 2.71 log2 enrichment (interaction score); in the test with PUM1 PUF domain R5-GTQ, 2.12 log2 enrichment (interaction score).

On to “GGCUAGAACUAGUGGAUCCCCCGGCGCCCGGCGGCUCGAGCCCGGGUAAGUGUAUAUAGUCUGCAUGCCGCCGGGCGCCAUGCCUGCAGGUCGACUCUAGAAAACAUG”, for which, in the test with PUM1 PUF domain R4-PHS, the binding signal was 7.03 log2 enrichment (interaction score). Consider “GGCUAGAACUAGUGGAUCCCCCGGCGCCCGGCGGCUCGAGCCCGGGUAAGUCUAAAUAGUCUGCAUGCCGCCGGGCGCCAUGCCUGCAGGUCGACUCUAGAAAACAUG”, for which the binding signal is 4.66 log2 enrichment (interaction score) with PUM1 PUF domain R7-KRC and 1.68 log2 enrichment (interaction score) in the test with PUM1 PUF domain R7-RSV. For “GGCUAGAACUAGUGGAUCCCCCGGCGCCCGGCGGCUCGAGCCCGGGUAAGUGUAAGUAGUCUGCAUGCCGCCGGGCGCCAUGCCUGCAGGUCGACUCUAGAAAACAUG”, in the test with PUM1 PUF domain R3-ARS, the binding signal is 0.93 log2 enrichment (interaction score). As to “GGCUAGAACUAGUGGAUCCCCCGGCGCCCGGCGGCUCGAGCCCGGGUAAGUGUAAAUCGUCUGCAUGCCGCCGGGCGCCAUGCCUGCAGGUCGACUCUAGAAAACAUG”, the binding signal with PUM1 PUF domain R1-RGV is 2.51 log2 enrichment (interaction score). For “GGCUAGAACUAGUGGAUCCCCCGGCGCCCGGCGGCUCGAGCCCGGGUAAGUGUAAAGAGUCUGCAUGCCGCCGGGCGCCAUGCCUGCAGGUCGACUCUAGAAAACAUG”, the binding signal with PUM1 PUF domain R2-RRH was 3.09 log2 enrichment (interaction score). “GGCUAGAACUAGUGGAUCCCCCGGCGCCCGGCGGCUCGAGCCCGGGUAAGUGUUAAUAGUCUGCAUGCCGCCGGGCGCCAUGCCUGCAGGUCGACUCUAGAAAACAUG”: the binding signal with PUM1 PUF domain R5-GTQ was 2.42 log2 enrichment (interaction score).

Turning to “GGCUAGAACUAGUGGAUCCCCCGGCGCCCGGCGGCUCGAGCCCGGGUAAGUUUAAAUAGUCUGCAUGCCGCCGGGCGCCAUGCCUGCAGGUCGACUCUAGAAAACAUG”, the binding signal was 2.32 log2 enrichment (interaction score) with PUM1 PUF domain R7-RSV and 6.18 log2 enrichment (interaction score) with PUM1 PUF domain R7-LNG. Regarding “GGCUAGAACUAGUGGAUCCCCCGGCGCCCGGCGGCUCGAGCCCGGGUAAGUGUAAAAAGUCUGCAUGCCGCCGGGCGCCAUGCCUGCAGGUCGACUCUAGAAAACAUG”, the binding signal with PUM1 PUF domain R2-RRH is 0.36 log2 enrichment (interaction score).

“GGCUAGAACUAGUGGAUCCCCCGGCGCCCGGCGGCUCGAGCCCGGGUAAGUGUAAAUUGUCUGCAUGCCGCCGGGCGCCAUGCCUGCAGGUCGACUCUAGAAAACAUG”: the binding signal with PUM1 PUF domain R1-RGV was 2.5 log2 enrichment (interaction score).

For the origin of these results see article PMC8384837, “Expanding the binding specificity for RNA recognition by a PUF domain”.
